In all, about 37,000 compounds went through this assay and about 290 (0.78%) were called active. Not shown: some 10% with an inconclusive outcome.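 The calls were made as follows: active = mean inhibition of at least 10% in the main channel, exceeding the control channel by a set limit; inconclusive = inhibition of 10% or more but channel gap under a set limit; inactive = mean inhibition below 10%.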 The sample as a whole holds a higher share of actives than the screen did.

This is an account of results in PubChem BioAssay AID1224904 (Broad Institute, 2016).

This assay in a line: inhibitors of DUX4-driven ZSCAN4 reporter expression, primary screen, 293T cells, Gaussia and Italica luciferase (AID 1224904).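 As to activity change, negative = inhibition: 0% = median of neutral control wells and -100% = median of positive control wells.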 To be noted: 293T-iDUX4 ZSCAN4-Gaussia luciferase reporter, 24 h, stronger effect = lower value, concentration not given here; for Gaussia minus Italica difference: measured here: selective DUX4 reporter inhibition. In general terms: In a reporter assay the amount or activity of a reporter protein is the signal.

Where [1] appears, read: measured here: Italica tet-on control reporter.

As for `O=C(C1CCCCC1)N1CC(=O)N2[C@H](CO)[C@@H](c3ccc(-c4ccccc4F)cc3)[C@@H]2C1`, the activity change, negative = inhibition is -8.07% (inactive) and the Gaussia minus Italica difference amounted to -6.47%. Moreover, the activity change, negative = inhibition under setting [1] was -1.6%.

Turning to `C[C@H](CO)N1C[C@H](C)[C@@H](CN(C)Cc2ccncc2)OCCCC[C@H](C)Oc2ccc(NS(=O)(=O)c3ccc(Cl)cc3)cc2C1=O`, the activity change, negative = inhibition was 1.79% (inactive) and the Gaussia minus Italica difference turned out to be -7.04%. Also, under setting [1], the activity change, negative = inhibition is 8.83%.

For the compound `COCCN(C[C@H]1[C@@H](c2ccccc2)[C@H](CO)N1C(=O)C1CCC1)C(C)=O`, the activity change, negative = inhibition was -2.05% (inactive) and the Gaussia minus Italica difference is -7.51%. For the same compound, under setting [1], the activity change, negative = inhibition is 5.46%.

For `C[C@@H]1CN([C@@H](C)CO)C(=O)c2c(c3ccccc3n2C)-c2ccccc2CO[C@@H]1CN(C)S(=O)(=O)CC(F)(F)F`, the activity change, negative = inhibition is 18.5% (inactive) and the Gaussia minus Italica difference was 17.3%. Besides, the activity change, negative = inhibition under setting [1] came to 1.21%.

Take `COc1ccc(NC(=O)Nc2ccc3c(c2)[C@@H]2C[C@@H](CC(=O)NCc4ccncc4)O[C@@H](CO)[C@@H]2O3)cc1`: the activity change, negative = inhibition is -2.23% (inactive) and the Gaussia minus Italica difference is -4.25%. In addition, the activity change, negative = inhibition under setting [1] came out at 2.02%.

On to `C[C@H](NC(=O)C[C@@H]1CC[C@@H]2[C@H](COC[C@@H](O)CN2Cc2cc(F)ccc2F)O1)c1ccccc1`, for which the activity change, negative = inhibition was 0.118% (inactive) and the Gaussia minus Italica difference was -1.81%. The activity change, negative = inhibition under setting [1] was found to be 1.93%.

As for `CN1C(=O)c2cc(NC(=O)Nc3ccccc3F)ccc2OC[C@H]2O[C@@H](CC(=O)Nc3cccc(Cl)c3)CC[C@@H]21`, the activity change, negative = inhibition is 2.01% (inactive) and the Gaussia minus Italica difference turned out to be 0.199%. Also, the activity change, negative = inhibition under setting [1] was 1.81%.

Turning to `N#Cc1ccc(-c2ccc(C3[C@@H]4CN(S(=O)(=O)c5ccc(F)cc5)C[C@H]3N4)cc2)cc1` (some centres not stated), the activity change, negative = inhibition was -15.8% (active) and the Gaussia minus Italica difference is -27.5%. The activity change, negative = inhibition under setting [1] is 11.7%.

For the compound `N#C[C@@H]1N[C@@H](CO)[C@@H]1c1ccc(C#Cc2ccccc2F)cc1`, the activity change, negative = inhibition was 0.819% (inactive) and the Gaussia minus Italica difference is 0.167%. Under setting [1], the activity change, negative = inhibition is 0.652%.

As to `COc1cccc(C(=O)N2C[C@@H]3[C@H](c4ccccc42)[C@H](CO)N3Cc2ccccc2F)c1`, the activity change, negative = inhibition was -0.575% (inactive) and the Gaussia minus Italica difference was found to be -4.03%. The activity change, negative = inhibition under setting [1] was 3.46%.

As to `CCCNC(=O)Nc1ccc2c(c1)C(=O)N(C)[C@@H]1CC[C@@H](CC(=O)NC)O[C@H]1CO2`, the activity change, negative = inhibition is 5.07% (inactive) and the Gaussia minus Italica difference was -2.97%. The activity change, negative = inhibition under setting [1] is 8.03%.

In the case of `C[C@H](NC(=O)C[C@H]1C=C[C@H](NS(=O)(=O)c2cccc(F)c2)[C@@H](CO)O1)c1ccccc1`, the activity change, negative = inhibition is 2.8% (inactive) and the Gaussia minus Italica difference was 1.67%. Moreover, under setting [1], the activity change, negative = inhibition is 1.12%.

On to `COc1ccc(S(=O)(=O)Nc2ccc3c(c2)C(=O)N([C@@H](C)CO)C[C@@H](C)[C@H](CN(C)C(=O)CCC(F)(F)F)OCCCC[C@H](C)O3)cc1`, for which the activity change, negative = inhibition was -0.224% (inactive) and the Gaussia minus Italica difference amounted to -2.09%. The activity change, negative = inhibition under setting [1] was 1.87%.

Consider `CNC(=O)C[C@@H]1CC[C@H]2[C@H](COc3ccc(NC(=O)C4CC4)cc3C(=O)N2C)O1`, for which the activity change, negative = inhibition was 2.13% (inactive) and the Gaussia minus Italica difference came to 2.15%. Moreover, the activity change, negative = inhibition under setting [1] was -0.014%.

Consider `N#C[C@H]1[C@@H](c2ccc(-c3ccccc3F)cc2)[C@H](CO)N1C(=O)c1ccccn1`, for which the activity change, negative = inhibition was 2.62% (inactive) and the Gaussia minus Italica difference was 0.933%. The activity change, negative = inhibition under setting [1] was 1.69%.

In the case of `O=C(C[C@@H]1CC[C@@H](NC(=O)Nc2ccc(F)cc2)[C@@H](CO)O1)NCCN1CCCC1`, the activity change, negative = inhibition is 3.27% (inactive) and the Gaussia minus Italica difference is 4.34%. Also, the activity change, negative = inhibition under setting [1] was found to be -1.07%.

As for `CN(C)C(=O)c1cccc(-c2ccc3c(c2)[C@H]2[C@H](CCN2C(=O)c2cccnc2)[C@H](CO)N3)c1`, the activity change, negative = inhibition is -0.714% (inactive) and the Gaussia minus Italica difference was -0.793%. For the same compound, under setting [1], the activity change, negative = inhibition turned out to be 0.0796%.

As for `CN1C(=O)c2cc(NC(=O)c3cscn3)ccc2OC[C@H]2O[C@@H](CC(=O)NCC3CC3)CC[C@H]21`, the activity change, negative = inhibition is -3.18% (inactive) and the Gaussia minus Italica difference is -1.61%. The activity change, negative = inhibition under setting [1] stood at -1.57%.

Regarding `CCC(=O)N1[C@H](CO)[C@@H]2c3ccccc3N(S(=O)(=O)c3ccccc3C)C[C@@H]21`, the activity change, negative = inhibition is -0.934% (inactive) and the Gaussia minus Italica difference was -0.0907%. Also, the activity change, negative = inhibition under setting [1] is -0.843%.
